Only some compounds are listed: those with a hit (about 1.7% of all), similar ones and a draw of the others.
GLP1R ag: GLP-1 receptor (human) agonism | P43220 | HEK293 GLP-1R CRE-luciferase, luminescence, 4-6 h; cells express a hypersensitive GLP-1R form | Potency, µM (titrated, usually from 45.6 µM), hits mostly activators | hit rate 0.007% among 380,000
Target sequence (P43220 whole entry, looked up): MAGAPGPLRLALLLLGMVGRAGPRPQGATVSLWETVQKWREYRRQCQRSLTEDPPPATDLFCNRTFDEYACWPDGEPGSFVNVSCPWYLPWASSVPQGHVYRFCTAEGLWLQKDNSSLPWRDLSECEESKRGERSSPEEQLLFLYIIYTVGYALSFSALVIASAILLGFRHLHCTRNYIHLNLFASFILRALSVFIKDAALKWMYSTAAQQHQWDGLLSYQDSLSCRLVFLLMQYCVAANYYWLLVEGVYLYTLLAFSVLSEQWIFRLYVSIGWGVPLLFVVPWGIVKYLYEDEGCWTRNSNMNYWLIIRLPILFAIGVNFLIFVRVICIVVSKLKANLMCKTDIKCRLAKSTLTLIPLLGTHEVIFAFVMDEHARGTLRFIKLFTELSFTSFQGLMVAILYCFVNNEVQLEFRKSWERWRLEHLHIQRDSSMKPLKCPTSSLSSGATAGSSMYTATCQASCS
HEK293 tox: cytotoxicity in counter-screen for GLP-1R inverse agonists; HEK293 cAMP-luciferase reporter cells, luminescence, 24 h; Potency, µM (highest dose often 38.3 µM), hits mostly inhibitors; hit rate 0.13% among 410,000;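 note: loss of luciferase light is scored as toxicity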
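Seeding density was 200 cells/uL; after overnight-length (12 h) culture, 23 nL compounds went on for 24 h at 37 °C. Readout used a luciferase detection reagent, luminescence taken after 12 min at room temperature.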
PTHR1 ag: PTHR1 (human) receptor agonism | Q03431 | HEK293 GP2 PTHR1 cells, GloSensor cAMP luminescence, 1 h | Potency, µM (highest dose often 115 µM), most hits filed as activators | hit rate 0.075% among 410,000 | AID 743266; note: nearly all actives have a fitted effect of over 55% in size
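HEK-293-derived GP2 cells expressing PTHR1 and a GloSensor cAMP reporter, 3,000/well, plated overnight, given luciferin plus IBMX (each 0.5 mM as added) for 1 h at 37 °C, then compound for 1 h at 37 °C. Luminescence was read after 15 min at room temperature.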
GLP-1R inv ag: GLP-1 receptor (human) inverse agonism | P43220 | HEK293 GLP-1R CRE-luciferase, luminescence, 24 h; GLP-1R form is constitutively active | Potency, µM (highest dose often 38.3 µM), most hits filed as inhibitors | hit rate 1.6% among 410,000 | AID 624417; note: nearly all actives have a fitted effect of over 55% in size
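Assay principle: reduced luminescence from a cAMP-responsive reporter in HEK293 cells co-expressing a constitutively active GLP-1R. Conditions: 24 hr compound incubation, 37 deg C, 5% CO2.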
A number is an active result; – = inactive; ? = inconclusive; · = no result shown; [ ] = another dose, or the depositor's remark. Calls come from the whole dose curve; as a rule, active = well fitted curve in the direction sought with a large enough effect; inconclusive = small, poorly fitted or top-dose-only effect, or another doubt; inactive = no such curve, though single readings can be large; an effect the other way counts as inactive or inconclusive.

SMILES	GLP1R ag	HEK293 tox	PTHR1 ag	GLP-1R inv ag
COc1cccc(CNC(=O)C2CCN(C(=O)N3CCOc4ccc(Cl)cc43)CC2)c1OC	·	–	?	–
Cc1cc([N+](=O)[O-])c2ccccc2c1NS(=O)(=O)c1ccccc1	–	–	–	10µM
CCN1/C(=C/c2ccc3ccccc3[n+]2CCCS(=O)(=O)[O-])C=Cc2cc(C)ccc21	–	?	–	?
Cc1ccc(CN2C(=O)c3ccccc3Sc3ccc(C(=O)NCCN4CCOCC4)cc32)cc1	–	?	–	6.31µM
CCn1c(CN2CCCCC2)nc2cc(NC(=O)COc3cc(C)ccc3C(C)C)ccc21	·	–	–	?
COc1ccc2c(c1)c(CC(=O)Nc1ccccc1OC)c(C)n2C(=O)c1ccc(Cl)cc1	–	–	–	10µM
CC(C(=O)NCc1ccccc1F)n1ccc2cc(S(=O)(=O)N3CCCC3)ccc21 (centres undefined)	·	–	–	?
Clc1ccc(CN2C3=NCCCN3c3ccccc32)c(Cl)c1	–	–	–	8.91µM
CCC(C(=O)Nc1cccc(S(=O)(=O)N(C)c2ccccc2)c1)c1ccccc1 (centres undefined)	–	–	–	7.1µM
CC(C)(C)C(=O)C(Oc1ccc(Cl)cc1)n1ccnc1 (centres undefined)	–	·	·	·
Cc1cc(N2CCN(Cc3nc(-c4ccc(F)cc4)oc3C)CC2)cc(C)n1	–	–	–	4.5µM
COc1ccc(/C=C2\SC(=S)N(CCC(=O)NCCCn3ccnc3)C2=O)cc1	–	–	–	?
CCCNC(=O)c1cccc(Cn2nc(C)c(Br)c2C)c1	–	–	–	?
CO/N=C/C(=N\Nc1ccccc1)C(=O)c1ccccc1	–	–	–	?
O=C(NCCc1ccccc1)c1ccc(CSc2nc3ccncc3n2Cc2ccc(F)cc2)cc1	·	–	–	?
Cc1cccc(C)c1N(CC(=O)Nc1cc(Cl)ccc1Oc1ccccc1)S(C)(=O)=O	–	–	–	4.5µM
COc1ccc(NC(=S)NC(C)C(c2ccccc2)N2CCOCC2)cc1 (centres undefined)	–	–	–	–
CCOc1ccc(N(CC(=O)Nc2ccc(C)c(C)c2)S(=O)(=O)c2c(C)noc2C)cc1	–	–	–	10µM
O=C(CSc1nc2ccccc2c(=O)n1-c1ccccc1)N1CCc2ccccc2C1	–	–	–	–
COc1cc2ccccc2cc1C(=O)N/N=C/c1ccc2c(c1)OCO2	–	?	–	6.3µM
Cc1ccccc1NC(=O)c1c(Cl)nc(C)c(Cl)c1C	–	–	–	–
Cc1ccc(-n2ncc3c(NCCCN4CCOCC4)ncnc32)cc1C	·	–	–	?
CCCCn1nnc(NC(=O)COc2cc(C)ccc2C(C)C)n1	–	–	–	7.94µM
CN1C[C@H]2c3ccccc3Oc3ccc(Cl)cc3[C@@H]2C1	–	·	·	·
O=C(CSc1nc2ccccc2s1)N1c2ccccc2Sc2ccccc21	–	–	?	5.6µM
SMILES	GLP1R ag	HEK293 tox	PTHR1 ag	GLP-1R inv ag
CCCCOCC(O)Cn1c(C)nc2ccccc21 (centres undefined)	–	–	–	–
Cc1c(C(=O)N(Cc2ccc(N(C)C)cc2)Cc2ccco2)oc2cc(Br)ccc12	·	–	–	–
CCOc1ccc(Nc2nc(NCC3CCCO3)c3ccccc3n2)cc1 (centres undefined)	–	?	–	3.55µM
CN(C)Cc1cc(C(C)(C)C)c(O)c(C(C)(C)C)c1	–	–	–	–
CCOC(=O)c1ccc(CN(Cc2ccccc2C)S(=O)(=O)c2ccc(F)c(C)c2)cc1	·	–	–	?
O=S(Cc1cc(Oc2ccccc2)nc(-c2ccccc2)n1)c1ccccc1 (centres undefined)	–	–	–	10µM
CN(C1CCCCC1)S(=O)(=O)c1ccc(NC(=O)c2ccc(Br)o2)cc1	–	–	–	7.1µM
CCN(C(=O)CSc1nc(-c2ccccc2)no1)c1cccc(C)c1	·	–	–	1.3µM
Cc1ccc(C)n1-c1c(C(=O)NCCCN2CCN(c3ccc(F)cc3)CC2)sc2ncccc12	·	–	–	–
O=C(COc1ccc2c(c1)C(=O)CC1(CCCCC1)O2)NCc1ccccc1	–	–	–	11µM
COc1ccc(C(=O)/C=C2\C(=O)Nc3ccc(Br)cc32)cc1	–	?	–	?
O=C1C=C(N2CCCCC2)c2ccccc2C1=O	–	10µM	–	?
CCc1ccc(NC(=S)NC2CC3CCCC(C2)N3Cc2ccccc2)cc1 (centres undefined)	–	?	–	?
CO/N=C(\C(=O)N[C@@H]1C(=O)N2C(C(=O)[O-])=C(C[n+]3cccc4c3CCC4)CS[C@H]12)c1csc(N)n1	–	·	·	·
CCCCCCN1C2=NCCN2c2ccccc21	–	–	–	–
CCCN(CCC)CC(O)CN(c1ccccc1)S(=O)(=O)c1ccc(C)cc1 (centres undefined)	–	–	–	?
O=[N+]([O-])c1cc(C(F)(F)F)ccc1NCCNC(=S)Nc1ccc(Cl)cc1	–	–	–	11.2µM
CCOC(=O)c1sc2nc(C)nc(NCc3ccc(F)cc3)c2c1C	–	–	–	7.08µM
O=C(CN(Cc1ccccc1)S(=O)(=O)c1ccc(Br)cc1)NCc1ccco1	–	–	–	7.9µM
COc1ccc(S(=O)(=O)Nc2ccc3c(c2)N(C(C)=O)CCC3)cc1F	·	?	–	–
O=C(Nc1cccc(NC(=O)c2cc([N+](=O)[O-])ccc2Cl)n1)c1cc([N+](=O)[O-])ccc1Cl	–	?	–	4µM
CC(C)c1ccc(NC(=O)c2cc(S(=O)(=O)NCCC3=CCCCC3)ccc2F)cc1	·	–	–	?
CC1=CC(C)(C)n2c(O)c(N=NC(N)=S)c3c(C)ccc1c32	–	–[1.53 µM]	–	–
CN(C)c1ccc(NC(=O)CSC2=Nc3ccccc3C3=NC(CCC(=O)NCc4cccs4)C(=O)N23)cc1 (centres undefined)	·	–	–	5.6µM
Cc1c(Cl)cccc1NC(=O)N1CCCN(c2nc(-c3ccccc3)ns2)CC1	–	–	–	5µM
SMILES	GLP1R ag	HEK293 tox	PTHR1 ag	GLP-1R inv ag
CCn1c(=O)c2cc(C(=O)NCCCN3CCN(c4ccc(F)cc4)CC3)sc2c2ccccc21	–	–	–	–
O=C(CCl)Nc1ccc(-c2ccccc2)cc1	–	?	–	10µM
CCN(CC)S(=O)(=O)c1ccc(N/N=C(\C)c2ccc(OC)cc2O)nc1	–	?	–	2.51µM
CCOC(=O)N1CCN(Cc2nc(Cc3cccc(F)c3)no2)CC1	–	–	–	–
CC(C)(C)NCC(O)COc1ccccc1C(=O)CCc1ccccc1 (centres undefined)	–	?	–	11µM
COc1cccc(/C=N/NC(=O)c2cc(-c3ccccn3)nc3ccccc23)c1O	–	–	–	5.01µM

Assay outcomes as filed in PubChem.
